Targets with a hit are over-represented here; the source holds about 7,900 in all. About 0.6% of all pairs of compound and target were hits.
How the values were obtained:
Test in all cases: log2 fold change, soluble protein after heating vs DMSO (PISA); higher = thermal stabilisation; K562 cells, 10 uM, 30 min; active = over 0.2 and 3.5 SD of the protein, either way, in both replicates (recomputed)
[1] = compound: C1=CC=C(C=C1)[C@H](COC2=CC3=C(C=C2)NC(=O)N3)NC(=O)C4=CC=CN(C4=O)CC5=CC(=C(C=C5)F)F
In short: (§1)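 Thermal stability values are relative to control samples and come from duplicates. They are expressed as log2 fold changes. For measurement, K562 cells (2×10^6 cells/mL) received 10 μM compound for 30 min, and aliquots were heated for 3 min over 48°C-58°C, pooled, and extracted at 4°C in PBS with 0.5% NP-40. Soluble protein, the supernatant after 21,000xg for 90 min, was quantified by TMTpro 16plex LC-MS/MS with equalised channel sums.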

[2] = compound: CC1=C(SC2=C1C(=N[C@H](C3=NN=C(N32)C)CC(=O)N)C4=CC=C(C=C4)Cl)C
In short: as §1

[3] = compound: CC1=C2C(=CC=C1)N=C(N(C2=O)C3=CC=CC=C3C)CN4C=NC5=C(N=CN=C54)N
In short: as §1

[4] = compound: Cc1sc2c(c1C)C(c1ccc(Cl)cc1)=N[C@@H](CC(=O)OC(C)(C)C)c1nnc(C)n1-2
In short: as §1

[5] = compound: c1ccc([C@@H]2C[C@H]2NC2CCNCC2)cc1
In short: as §1

Measured: log2 fold change

PDE4DIP isoform 4 (UniProt Q5VU43)
inactive: [1] 0.023 | [2] 0.043 | [3] 0.046 | [4] -0.023 | [5] -0.011

PCGF2 (UniProt P35227)
inactive: [1] -0.046 | [2] 0.133 | [3] -0.015 | [4] 0.002 | [5] -0.05

PLD3 (UniProt Q8IV08)
Chain of UniProt Q8IV08 (Q8IV08 whole entry, looked up): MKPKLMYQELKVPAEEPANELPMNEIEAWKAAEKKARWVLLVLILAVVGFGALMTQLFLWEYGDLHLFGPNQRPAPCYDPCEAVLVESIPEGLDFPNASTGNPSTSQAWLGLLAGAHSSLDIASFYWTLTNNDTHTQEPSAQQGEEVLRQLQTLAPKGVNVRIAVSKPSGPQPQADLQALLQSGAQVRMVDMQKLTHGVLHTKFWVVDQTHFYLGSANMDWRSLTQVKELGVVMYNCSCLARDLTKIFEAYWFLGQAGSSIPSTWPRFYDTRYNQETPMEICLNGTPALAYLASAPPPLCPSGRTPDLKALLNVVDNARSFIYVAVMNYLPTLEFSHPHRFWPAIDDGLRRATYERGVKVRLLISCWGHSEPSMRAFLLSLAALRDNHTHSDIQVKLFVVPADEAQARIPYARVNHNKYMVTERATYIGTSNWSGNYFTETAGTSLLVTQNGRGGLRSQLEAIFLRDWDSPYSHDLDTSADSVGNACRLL
inactive: [1] 0.022 | [2] 0.058 | [3] 0.033 | [4] 0.017 | [5] 0.009

PUF60 isoform 2 (UniProt Q9UHX1)
inactive: [1] 0.044 | [2] 0.097 | [3] -0.312 | [4] -0.146 | [5] -0.079

PKN1 isoform 2 (UniProt Q16512)
inactive: [1] -0.077 | [2] 0.079 | [3] 0.069 | [4] 0.015 | [5] 0

PTP4A2 (UniProt Q12974)
Chain of UniProt Q12974 (Q12974 whole entry, looked up): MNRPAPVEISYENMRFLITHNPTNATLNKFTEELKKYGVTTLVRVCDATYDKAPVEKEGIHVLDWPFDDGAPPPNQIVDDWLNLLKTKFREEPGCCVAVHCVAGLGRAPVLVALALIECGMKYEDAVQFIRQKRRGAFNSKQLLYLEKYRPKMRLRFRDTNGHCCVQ
inactive: [1] -0.021 | [2] 0.028 | [3] 0.056 | [4] 0.052 | [5] -0.029

PLEKHM2 (UniProt Q8IWE5)
Chain of UniProt Q8IWE5 (Q8IWE5 whole entry, looked up): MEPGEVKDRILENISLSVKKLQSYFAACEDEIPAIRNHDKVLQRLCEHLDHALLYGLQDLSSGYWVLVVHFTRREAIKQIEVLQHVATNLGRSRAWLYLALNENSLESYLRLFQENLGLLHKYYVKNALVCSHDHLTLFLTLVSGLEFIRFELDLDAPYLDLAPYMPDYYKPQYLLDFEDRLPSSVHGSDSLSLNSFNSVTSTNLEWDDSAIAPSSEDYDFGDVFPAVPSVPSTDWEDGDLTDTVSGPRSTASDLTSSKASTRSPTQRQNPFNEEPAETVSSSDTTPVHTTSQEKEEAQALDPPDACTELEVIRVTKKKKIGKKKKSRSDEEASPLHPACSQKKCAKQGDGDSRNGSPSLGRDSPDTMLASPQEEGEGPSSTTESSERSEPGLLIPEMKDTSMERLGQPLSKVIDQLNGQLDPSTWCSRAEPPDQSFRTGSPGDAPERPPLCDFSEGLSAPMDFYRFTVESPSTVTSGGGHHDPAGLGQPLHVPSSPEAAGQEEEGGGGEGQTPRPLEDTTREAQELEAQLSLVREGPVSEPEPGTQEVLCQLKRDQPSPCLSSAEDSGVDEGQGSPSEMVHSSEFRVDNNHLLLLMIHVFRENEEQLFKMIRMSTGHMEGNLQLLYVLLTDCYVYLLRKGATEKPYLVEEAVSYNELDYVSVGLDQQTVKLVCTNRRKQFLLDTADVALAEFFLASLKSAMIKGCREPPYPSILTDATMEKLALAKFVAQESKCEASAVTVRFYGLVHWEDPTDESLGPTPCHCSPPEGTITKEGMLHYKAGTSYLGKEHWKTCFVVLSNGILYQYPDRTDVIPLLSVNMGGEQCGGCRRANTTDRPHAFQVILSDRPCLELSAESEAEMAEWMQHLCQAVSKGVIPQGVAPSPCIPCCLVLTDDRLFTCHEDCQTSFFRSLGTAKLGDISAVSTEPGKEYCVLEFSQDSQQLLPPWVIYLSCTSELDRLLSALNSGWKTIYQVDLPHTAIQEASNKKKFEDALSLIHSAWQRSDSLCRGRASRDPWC
inactive: [1] -0.027 | [2] 0.076 | [3] -0.016 | [4] 0.089 | [5] -0.048

PNPLA8 (UniProt Q9NP80)
inactive: [1] 0.024 | [2] 0.031 | [3] 0.007 | [4] -0.006 | [5] 0.024

PSMA3 (UniProt P25788)
inactive: [1] 0.051 | [2] -0.062 | [3] -0.022 | [4] -0.036 | [5] -0.029

PDCD2L (UniProt Q9BRP1)
inactive: [1] -0.031 | [2] 0.055 | [3] 0.109 | [4] 0.021 | [5] 0.091

POGLUT1 (UniProt Q8NBL1)
Chain of UniProt Q8NBL1 (Q8NBL1 whole entry, looked up): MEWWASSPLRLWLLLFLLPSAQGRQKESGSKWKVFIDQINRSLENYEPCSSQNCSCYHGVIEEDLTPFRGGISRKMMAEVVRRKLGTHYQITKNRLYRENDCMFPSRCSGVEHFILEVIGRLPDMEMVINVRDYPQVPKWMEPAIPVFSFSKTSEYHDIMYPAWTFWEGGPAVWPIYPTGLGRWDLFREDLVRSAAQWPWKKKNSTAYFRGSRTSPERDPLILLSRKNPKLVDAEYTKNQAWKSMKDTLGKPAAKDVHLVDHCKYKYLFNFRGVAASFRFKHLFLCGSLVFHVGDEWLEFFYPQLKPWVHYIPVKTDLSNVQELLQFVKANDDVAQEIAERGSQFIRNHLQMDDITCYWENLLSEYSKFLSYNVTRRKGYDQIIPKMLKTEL
inactive: [1] 0.039 | [2] -0.041 | [3] 0.082 | [4] 0.07 | [5] 0.015

PBK (UniProt Q96KB5)
Chain of UniProt Q96KB5 (Q96KB5 whole entry, looked up): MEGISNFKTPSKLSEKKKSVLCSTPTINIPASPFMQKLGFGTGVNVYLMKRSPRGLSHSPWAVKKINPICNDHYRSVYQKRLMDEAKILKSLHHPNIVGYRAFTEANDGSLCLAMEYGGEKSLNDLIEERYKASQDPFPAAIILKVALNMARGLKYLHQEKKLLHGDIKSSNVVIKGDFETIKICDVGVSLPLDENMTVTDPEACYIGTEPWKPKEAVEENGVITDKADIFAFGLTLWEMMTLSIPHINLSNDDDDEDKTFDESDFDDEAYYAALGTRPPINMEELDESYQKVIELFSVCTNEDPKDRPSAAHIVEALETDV
inactive: [1] -0.06 | [2] 0.016 | [3] 0.067 | [4] 0.023 | [5] -0.016

PSMC1 (UniProt P62191)
inactive: [1] 0.047 | [2] -0.09 | [3] -0.002 | [4] 0 | [5] 0

PRKCQ (UniProt Q04759)
inactive: [1] -0.064 | [2] 0.069 | [3] 0.104 | [4] 0.033 | [5] 0

PRKAA1 isoform 2 (UniProt Q13131)
inactive: [1] 0.001 | [2] 0.085 | [3] 0.024 | [4] 0.004 | [5] 0.019

PPP2R5C isoform 4 (UniProt Q13362)
Chain of UniProt Q13362 (Q13362 whole entry, looked up): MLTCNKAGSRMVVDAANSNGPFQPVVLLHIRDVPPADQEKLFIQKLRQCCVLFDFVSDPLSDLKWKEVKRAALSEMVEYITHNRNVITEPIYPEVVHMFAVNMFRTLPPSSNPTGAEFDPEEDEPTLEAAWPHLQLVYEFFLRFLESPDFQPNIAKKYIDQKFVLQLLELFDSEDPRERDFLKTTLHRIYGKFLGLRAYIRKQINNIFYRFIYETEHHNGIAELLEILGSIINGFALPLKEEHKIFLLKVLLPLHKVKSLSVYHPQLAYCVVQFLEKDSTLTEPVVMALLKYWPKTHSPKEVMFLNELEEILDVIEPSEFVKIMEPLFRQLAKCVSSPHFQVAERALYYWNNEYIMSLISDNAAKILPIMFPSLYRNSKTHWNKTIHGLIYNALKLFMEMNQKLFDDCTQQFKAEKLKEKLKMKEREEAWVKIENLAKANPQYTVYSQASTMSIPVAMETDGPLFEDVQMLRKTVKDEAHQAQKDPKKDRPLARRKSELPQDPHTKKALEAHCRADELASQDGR
inactive: [1] -0.03 | [2] -0.003 | [3] 0.117 | [4] -0.019 | [5] 0.012

PARP1 (UniProt P09874)
Chain of UniProt P09874 (P09874 whole entry, looked up): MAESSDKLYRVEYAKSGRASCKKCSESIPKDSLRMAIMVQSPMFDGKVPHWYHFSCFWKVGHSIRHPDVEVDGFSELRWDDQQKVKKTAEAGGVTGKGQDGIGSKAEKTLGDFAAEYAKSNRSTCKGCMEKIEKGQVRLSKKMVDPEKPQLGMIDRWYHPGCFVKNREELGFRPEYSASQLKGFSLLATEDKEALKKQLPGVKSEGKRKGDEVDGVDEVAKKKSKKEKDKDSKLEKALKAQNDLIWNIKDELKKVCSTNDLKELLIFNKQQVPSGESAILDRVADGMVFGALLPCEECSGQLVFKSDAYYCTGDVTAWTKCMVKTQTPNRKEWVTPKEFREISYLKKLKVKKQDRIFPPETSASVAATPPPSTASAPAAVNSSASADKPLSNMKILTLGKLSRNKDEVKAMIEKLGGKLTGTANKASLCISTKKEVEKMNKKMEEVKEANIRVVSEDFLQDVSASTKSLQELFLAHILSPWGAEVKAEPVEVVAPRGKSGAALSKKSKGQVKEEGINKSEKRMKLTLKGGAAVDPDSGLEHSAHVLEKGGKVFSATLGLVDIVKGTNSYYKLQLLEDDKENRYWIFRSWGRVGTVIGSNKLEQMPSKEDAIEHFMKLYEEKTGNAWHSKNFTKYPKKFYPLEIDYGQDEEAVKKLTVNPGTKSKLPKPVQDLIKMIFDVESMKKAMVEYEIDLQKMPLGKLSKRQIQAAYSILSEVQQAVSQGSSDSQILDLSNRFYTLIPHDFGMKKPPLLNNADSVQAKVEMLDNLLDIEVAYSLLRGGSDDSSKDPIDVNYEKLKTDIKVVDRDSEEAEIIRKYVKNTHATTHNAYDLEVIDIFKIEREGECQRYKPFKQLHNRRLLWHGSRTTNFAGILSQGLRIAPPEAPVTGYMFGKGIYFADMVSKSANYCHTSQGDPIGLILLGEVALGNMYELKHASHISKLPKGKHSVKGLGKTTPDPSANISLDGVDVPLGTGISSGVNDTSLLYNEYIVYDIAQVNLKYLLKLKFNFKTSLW
inactive: [1] -0.098 | [2] 0.027 | [3] 0.182 | [4] -0.069 | [5] -0.101

POLR2K (UniProt P53803)
inactive: [1] 0.053 | [2] 0.06 | [3] 0.046 | [4] 0.032 | [5] -0.056

QKI (UniProt Q96PU8)
inactive: [1] -0.016 | [2] 0.039 | [3] 0.105 | [4] -0.082 | [5] 0.01

PPIL2 (UniProt Q13356)
Chain of UniProt Q13356 (Q13356 whole entry, looked up): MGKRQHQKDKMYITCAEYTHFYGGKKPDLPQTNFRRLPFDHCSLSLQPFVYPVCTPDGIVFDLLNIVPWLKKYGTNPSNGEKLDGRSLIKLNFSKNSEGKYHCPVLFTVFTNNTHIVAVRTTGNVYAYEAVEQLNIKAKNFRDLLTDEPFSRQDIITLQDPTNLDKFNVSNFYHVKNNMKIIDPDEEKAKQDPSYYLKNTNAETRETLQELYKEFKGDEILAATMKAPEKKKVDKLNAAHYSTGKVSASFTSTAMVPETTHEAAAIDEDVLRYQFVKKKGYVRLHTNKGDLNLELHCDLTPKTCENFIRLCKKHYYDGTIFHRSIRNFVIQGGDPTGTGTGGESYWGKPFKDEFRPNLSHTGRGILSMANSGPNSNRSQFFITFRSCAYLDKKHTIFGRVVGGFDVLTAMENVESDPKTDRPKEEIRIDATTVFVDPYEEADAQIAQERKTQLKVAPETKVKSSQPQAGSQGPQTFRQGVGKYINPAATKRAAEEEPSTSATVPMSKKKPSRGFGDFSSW
inactive: [1] -0.028 | [2] 0.041 | [3] 0.098 | [4] -0.019 | [5] -0.011

PDE4A (UniProt P27815)
inactive: [1] -0.11 | [2] 0.128 | [3] 0.102 | [4] -0.112 | [5] 0.201

PPT2 isoform 3 (UniProt Q9UMR5)
Chain of UniProt Q9UMR5 (Q9UMR5 whole entry, looked up): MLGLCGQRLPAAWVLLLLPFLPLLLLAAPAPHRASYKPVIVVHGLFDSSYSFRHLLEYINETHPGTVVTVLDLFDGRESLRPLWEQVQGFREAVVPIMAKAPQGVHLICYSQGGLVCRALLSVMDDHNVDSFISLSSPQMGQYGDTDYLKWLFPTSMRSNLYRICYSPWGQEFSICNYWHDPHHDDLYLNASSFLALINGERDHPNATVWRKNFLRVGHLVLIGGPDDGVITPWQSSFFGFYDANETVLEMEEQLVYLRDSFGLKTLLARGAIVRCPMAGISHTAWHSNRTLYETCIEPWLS
inactive: [1] 0.015 | [2] -0.062 | [3] -0.011 | [4] -0.053 | [5] 0.03

PELP1 (UniProt Q8IZL8)
inactive: [1] 0 | [2] 0.006 | [3] -0.028 | [4] -0.044 | [5] -0.013

PEX16 isoform 2 (UniProt Q9Y5Y5)
inactive: [1] -0.01 | [2] 0.095 | [3] 0.087 | [4] -0.031 | [5] -0.048

Reference: the supplement of paper PMC10849652
